PubChem BioAssay (NCI)
“And” between values parts separate entries of the source, which are not always exact repeats. Equal entries are not always repeated. This is part of a sample that, as a whole, favours compounds with a hit. Of some 79,000 tested, about 15% had one in any assay. The source made the active and inactive calls. Rule as the data show it: active = growth inhibition above about 70%; inactive = the rest.

Key:
[1] = NCI Yeast Anticancer Drug Screen. Data for the rad50 strain (AID 155);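 also: 0% = growth of vehicle-only cultures of the same strain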; settings: S. cerevisiae rad50 strain growth inhibition; at 50.0 µM; active compounds read high
Summary of the method: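 A DNA repair-deficient yeast mutant serves as the test organism; compound-induced growth inhibition is calculated against vehicle-treated cells.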

[2] = NCI Yeast Anticancer Drug Screen. Data for the mec2-1 strain (AID 157); settings: S. cerevisiae mec2-1 strain, at 50.0 µM, active compounds read high
Summary of the method: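 Cells of the genetically defined mec2-1 yeast strain are incubated with test compound. Inhibition of growth is calculated against vehicle-treated controls.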

[3] = NCI Yeast Anticancer Drug Screen. Data for the sgs1 mgt1 strain (AID 161);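 also: 0% = growth of cultures given vehicle only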; settings: S. cerevisiae sgs1 mgt1 strain, at 50.0 µM, active compounds read high
Summary of the method: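 Test agents were incubated with a DNA-repair-mutant yeast strain. Growth was then read and compared against vehicle-treated controls.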

[4] = NCI Yeast Anticancer Drug Screen. Data for the cln2 rad14 strain (AID 165);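 also: 0% = growth equal to vehicle treated cultures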; settings: S. cerevisiae cln2 rad14 strain, at 50.0 µM, active compounds read high
Summary of the method: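 The screen exposed genetically defined yeast (cln2 rad14) to test compounds and scored growth inhibition relative to vehicle-treated controls.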

[5] = NCI Yeast Anticancer Drug Screen. Data for the bub3 strain (AID 167); settings: S. cerevisiae bub3 mutant strain, at 50.0 µM, active compounds read high
Summary of the method: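 Inhibition values come from growth of compound-treated mutant yeast normalised to vehicle-treated controls.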

[6] = NCI Yeast Anticancer Drug Screen. Data for the mlh1 rad18 strain (AID 175); settings: S. cerevisiae mlh1 rad18 strain growth inhibition; at 50.0 µM; active compounds read high
Summary of the method: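 Compound-treated yeast growth, normalised to vehicle controls. Strain bears defined DNA repair mutations.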

Measured: growth inhibition

COP(=O)(NC(=O)OC(C)C)OC
inactive: [1] -37.1% | [2] -21.2% | [3] -9.8% | [4] 5.2% | [5] -15.4% | [6] -7.95%

CC(C)(C)C(=O)CC(=O)C(C)(C)C.[Cl][Sb]1([Cl])[c]2ccccc2Cc2cccc[c]21
inactive: [1] -1.05% | [2] 23.9% | [3] 20.1% | [4] -13.8% | [5] 0.75% | [6] 8.95%

O=S1(=O)c2ccccc2-c2ccccc21
inactive: [1] -5% | [2] -7.95% | [3] -13.8% | [4] -3.5% | [5] -11.6% | [6] 5.65%

N/C(=N\N=C\c1ccccc1O)N[N+](=O)[O-]
inactive: [1] -17.5% | [2] -22.9% | [3] -14.8% | [4] -108% | [5] -19.2% | [6] -5.85%

CCCC[P+](C#Cc1ccccc1)(CCCC)CCCC
inactive: [1] 8.65% | [2] 3.5% | [3] 9.5% | [4] 3.75% | [5] -3.2% | [6] 2%

O=C1c2c(ccc3ccccc23)CN2CCCCC12 (centres undefined)
inactive: [1] 42.2% | [2] 19.6% | [3] 61.9% | [4] 14% | [5] 40.4% | [6] 45.2%

O=[As](O)(O)Cc1cccc(F)c1
inactive: [1] -3.8% | [2] -7.8% | [3] -6.65% | [4] -46.5% | [5] 2.1% | [6] -8.35%

COC(=O)C1=C(N2CCCC2)C2c3ccccc3SC12C(=O)OC (centres undefined)
inactive: [1] 20.1% | [2] 10.8% | [3] -0.25% | [4] 0.7% | [5] 14.2% | [6] 9.3%

COc1ccc(C(OCC2OC(n3ccc(NC(=O)c4ccccc4)nc3=O)CC2OP2(=S)SCCS2)(c2ccccc2)c2ccc(OC)cc2)cc1 (centres undefined)
inactive: [1] 10.6% | [2] -13.1% | [3] -4.1% | [4] 10% | [5] 37%
active: [6] 78.7%

C[N+](C)(C)CCP(=O)([O-])O
inactive: [1] -3.3% | [2] 0% | [3] 1.55% | [4] -13.1% | [5] -3.1% | [6] 5.45%

CN(C)c1ccc(N=Nc2cccc(C(=O)[O-])c2)cc1.CN(C)c1ccc(N=Nc2cccc(C(=O)[O-])c2)cc1.NC1CCCCC1N.[Pt+4]
inactive: [1] -13.4% | [2] -4.05% | [3] -18.4% | [4] 1.2% | [5] -28.1% | [6] 36.5%

NC(=O)C(Cl)(Cl)Cl
inactive: [1] -6.6% | [2] 9.25% | [3] 6.1% | [4] 4.95% | [5] -5.65% | [6] 12.4%

N#CC1CCCCC1
inactive: [1] 0.4% | [2] -5.4% | [3] -0.35% | [4] -3.9% | [5] 4.65% | [6] 1.65%

COc1ccccc1CC(C)NC(C)Cc1ccccc1OC (centres undefined)
inactive: [1] 2.25% | [2] -3.4% | [3] 8.05% | [4] -1.8% | [5] -1.4% | [6] 7.6%

NCCN1CC2CCC(CC2)C1
inactive: [1] -53.1% | [2] -48.3% | [3] -27.1% | [4] -5.75% | [5] -3.55% | [6] -11.7%

CN1C2C=CC1c1c(C3=NC(C)(C)CO3)cccc12 (centres undefined)
inactive: [1] -8.15% | [2] -8.05% | [3] -7.95% | [4] -36% | [5] 6.85% | [6] 2.6%

CCC[CH2][Sn]([Br])([CH2]CCC)[CH2]CCC
active: [1] 91.2% | [2] 97.8% | [3] 95.8% | [4] 96% | [5] 89.4% | [6] 97.3%

COc1cccc(C=C(C#N)C#N)c1OC
inactive: [1] -9.8% | [2] -8.05% | [3] -3.35% | [4] 5.05% | [5] -3.8% | [6] 4.5%

C#CCOC(=O)C=[N+]=[N-]
inactive: [1] -11.7% | [2] -6.75% | [3] -10.6% | [4] 14.7% | [5] 3.85% | [6] -2.1%

NC(N)=NOCC[C@@H](N)C(=O)O
inactive: [1] -0.5% | [2] -3.7% | [3] 8.85% | [4] 20.2% | [5] 1.4% | [6] 11.7%

CC(=O)Oc1cccc2c1C(=O)C(C(=O)C=O)C1C(C=O)OC(C)(C)OC21C (centres undefined)
inactive: [1] 29.6% | [2] 0.1% | [3] 33.6% | [4] 14.8% | [5] 16.8% | [6] 12.1%

CCCCC(CC)C(=O)NC(N)=O (centres undefined)
inactive: [1] 6.7% | [2] -20.1% | [3] -5.35% | [4] -22.4% | [5] -12.2% | [6] 4.1%

C1CC[N-]CC1.CC(=N\O)/C(C)=N/O.CC(=N\O)/C(C)=N/O.[CH2-]Cl.[Co+2]
inactive: [1] 4.6% | [2] 14.8% | [3] 14.4% | [4] -31.6% | [5] 20.1% | [6] 27.9%

Cc1cc2[nH]c3c(C#N)c(OC(=O)N(C)C)c(C)c(=O)n3c2cc1C
inactive: [1] 37.3% | [2] 22.3% | [3] 31.6% | [4] 17.1% | [5] 27.9% | [6] 39%

CN(C)CCC(O)c1c[nH]c2ccccc12 (centres undefined)
inactive: [1] 6% | [2] 1% | [3] -4.1% | [4] -5.15% | [5] 1.15% | [6] 1.15%

CC(C)CCC(=O)c1ccoc1
inactive: [1] -2.45% | [2] -9.95% | [3] -1.55% | [4] 3.65% | [5] 5.45% | [6] -28.6%

CC1(C)[C@@H]2CC[C@]1(C)[C@H](OC(=O)C(Cl)(Cl)Cl)C2
inactive: [1] -16.6% | [2] -5.35% | [3] -9.65% | [4] -19.3% | [5] 26.8% | [6] 9.75%

COC(=O)[C@H]1[C@@H](O)[C@@]2(O)c3c(OC)cc(OC)cc3O[C@@]2(c2ccc3c(c2)OCO3)[C@@H]1c1ccccc1
active: [1] 89% | [2] 92.5% | [3] 91% | [4] 90.2% | [5] 88.2% | [6] 92.2%

CCC[CH2][Sn]1([CH2]CCC)[O]C(=O)CN=C(C)c2ccccc2[O]1
inactive: [1] 0.1% | [2] 9.85% | [3] 4% | [4] 45.5% | [5] 9.8% | [6] 3.45%

O=C(COc1ccc(Cl)c(Cl)c1)Nc1ccc[n+](Cc2c(Cl)cccc2S(=O)(=O)F)c1
inactive: [1] 14.8% | [2] 22.1% | [3] -17.7% | [4] 39.9% | [5] -1.5% | [6] 5.35%

CN(C)CCC(C)(C#N)c1ccccc1 (centres undefined)
inactive: [1] 8.9% | [2] 5.7% | [3] -4.8% | [4] -7.05% | [5] 13.9% | [6] 21.1%

CC(=O)NN=C(N)N
inactive: [1] 3.15% and -2% | [2] -1.5% and 2.75% | [3] -0.55% and 11.7% | [4] -29.9% and -24.1% | [5] -6.75% and -10.2% | [6] 14.1% and 5.9%

O=C1CC(c2cccc(Br)c2)n2cccc21 (centres undefined)
inactive: [1] 9.9% | [2] -1.1% | [3] 9.95% | [4] 37.5% | [5] 13.8% | [6] -5.7%

CCOP(=O)(CN(CCO)CCO)OCC
inactive: [1] -5.85% | [2] 12% | [3] 11.4% | [4] 0% | [5] -6.5% | [6] 4.25%

COc1ccc(CC(N)c2ccccc2)cc1OC (centres undefined)
inactive: [1] -15.3% | [2] 23.9% | [3] -8.85% | [4] -21.1% | [5] -1.55% | [6] -29.1%

CN(C)CCCCCCN(C)C
inactive: [1] -8.85% | [2] 3.9% | [3] -12.5% | [4] -9.8% | [5] 6.9% | [6] -4.75%

Oc1cccc2cccnc12.[Cr]
inactive: [1] 6% | [2] -0.65% | [3] -7.65% | [4] -7% | [5] -16.9% | [6] -9.65%

CC(=O)O.CC(=O)O.CC(=O)O.CC(=O)O.CC(=O)O.CC(=O)O.O.[Ti].[Ti]
inactive: [1] -6.65% | [2] -23.8% | [3] -23.6% | [4] -4.2% | [5] -10.1% | [6] -34%

Cc1ccc(CCl)c(O)c1
inactive: [1] -25.7% | [2] -14.6% | [3] -6% | [4] -12.5% | [5] 7.1% | [6] -0.8%

Nc1nc(N)n2c(N)nnc2n1
inactive: [1] -3.4% | [2] -19.4% | [3] -0.25% | [4] 1.5% | [5] 4.65% | [6] 13.7%

CNC(Cc1ccccc1)c1ccc(OC)cc1 (centres undefined)
inactive: [1] 27.1% | [2] 17.2% | [3] 32.3% | [4] 5.75% | [5] 34.6% | [6] 35.6%

CC(=O)O[C@H]1C(=O)[C@@]2(C)C(C(OC(=O)c3ccccc3)[C@]3(O)C[C@H](OC(=O)C(OC(=O)CCCC(=O)NCCCN(C)C)C(NC(=O)c4ccccc4)c4ccccc4)C(C)=C1C3(C)C)C1(OC(C)=O)COC1C[C@@H]2O (some centres undefined)
inactive: [1] -1.1% | [2] -0.35% | [3] 3.8% | [4] -10.3% | [5] -0.95% | [6] 7.35%

CN1CN(c2ccccc2)C2(CCN(CCCSc3ccccc3NC(=O)/C=C/c3ccccc3)CC2)C1=O
inactive: [1] 20% | [2] -3.95% | [3] 18.8% | [4] 18.9% | [5] 41.3% | [6] 34.2%

NCCN.NCCN.O=C([O-])C(=O)[O-].[Cl-].[Co+3]
inactive: [1] -22.4% | [2] -16.7% | [3] -31.8% | [4] -0.45% | [5] -24.6% | [6] -29.8%
